Source: PubChem BioAssay (National Center for Advancing Translational Sciences (NCATS))
Marburg entry inh – blocks Marburg virus binding to or entry into cells. 300,000 compounds, 1.8% hits. Marburg virus pseudotyped entry inhibition, cell reporter. Potency, µM (series often up to 37.8 µM), usual class: inhibitors; calls by dose curve; tested in HEK293 cells
LASV entry inh – inhibitors of Lassa virus binding or cell entry. Lassa virus pseudotype entry inhibition, cell reporter. Potency, µM (top dose mostly 37.9 µM), hits mostly inhibitors. 300,000 compounds, 1.2% hits; calls by dose curve; tested in HEK293 cells; note: nearly all actives have a fitted effect of over 50% in size
FMDV inh – antivirals against foot and mouth disease virus | FMDV antiviral cell-based qHTS | Potency, µM (top dose mostly 57.9 µM), actives largely listed as inhibitors | 410,000 compounds, 1.2% hits; calls by dose curve; tested in HEK293T cells; note: read-out not given here; nearly all actives have a fitted effect of over 45% in size
HCMV inh – blocks human cytomegalovirus replication; HFF cells, HCMV-luciferase reporter, 72 h; active compounds read low; activity change, negative = inhibition, % at 57.5 µM; 410,000 compounds, 4.5% hits; in the data active = activity change below about -60%; inconclusive = no clear call, values can overlap the other calls; inactive = above about -39%
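Cell-based, HFFs, 1000 cells/well, 16 h 37C; cpds in DMSO + HCMV-luc, MOI 1 PFU/cell; 72 h 37C; OneGlo luminescence after 5 min RT; norm. to buffer vs Salinomycin 10uM.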
Of the large screens only hits and unclear results are named; the others gave an inactive call. Most compounds without a hit are left out; they make up all but 6.2% or so of the library.

CCOC(=O)N1CCN(S(=O)(=O)c2ccc(C)c(C(=O)NC3CCCCC3)c2)CC1	none
CN(C)CCCNC(=O)/C(=C/c1ccc(-c2ccc([N+](=O)[O-])cc2)o1)NC(=O)c1ccccc1	none (no result: Marburg entry inh, LASV entry inh)
Cc1ccc(S(=O)(=O)N2CCN(C(=O)CCN3C(=O)c4ccccc4C3=O)CC2)cc1C	Marburg entry inh inconclusive, HCMV inh -62
CC(=O)COC(=O)c1ccc2noc(-c3ccccc3)c2c1	Marburg entry inh inconclusive, HCMV inh -68
COc1ccc(CC2S/C(=N/N=C/c3ccc(O)cc3)NC2=O)cc1 (stereo not given)	LASV entry inh 1.5µM
CN(C)S(=O)(=O)c1ccc(Cl)c(NC(=O)CN2CCN(Cc3ccc4c(c3)OCO4)CC2)c1	FMDV inh inconclusive, HCMV inh -60 (no result: Marburg entry inh, LASV entry inh)
CC(C)(C)C(=O)N1CCN(c2ncnc3scc(-c4ccccc4)c23)CC1	Marburg entry inh inconclusive, LASV entry inh inconclusive, HCMV inh -70
Cc1cccc(-c2nnc(SCC(=O)N3c4ccccc4CCc4ccccc43)n2C)c1	Marburg entry inh inconclusive, HCMV inh -70
CN(C(=O)c1oc(=O)c2ccccc2c1-c1ccccc1)c1cccc(Cl)c1	none
CC(=O)c1cccc(NC(=O)Cn2c(SCC(=O)Nc3ccc(F)cc3)nc3ccccc32)c1	none (no result: Marburg entry inh)
CCOc1cccc(C2c3c(oc4ccc(F)cc4c3=O)C(=O)N2CCc2ccc(OC)cc2)c1 (stereo not given)	none
CC(=O)Nc1cccc(C(=O)/C=C/c2ccco2)c1	none
O=C(Nc1cccc(F)c1)NC1CC2CCCC(C1)N2C1CC1 (stereo not given)	none
Cc1ccc(C(=O)Nc2ccc(Br)c(C(F)(F)F)c2)cc1	Marburg entry inh 16µM, LASV entry inh inconclusive
CC1CCN(S(=O)(=O)c2ccc(C(=O)Nc3nnc(C4=COCCO4)o3)cc2)CC1	HCMV inh -70 (no result: Marburg entry inh, LASV entry inh)
O=C(Nc1nc2ccc(S(=O)(=O)N3CCCC3)cc2s1)C1CCCCC1	Marburg entry inh inconclusive, HCMV inh -61.9
COC(=O)c1c(N)sc(C(=O)NCCc2ccccc2)c1C	Marburg entry inh 5µM, LASV entry inh inconclusive, FMDV inh 6.3µM, HCMV inh inconclusive
Cn1ncc2c(O/N=C(\N)c3ccc(C(F)(F)F)cc3)ncnc21	FMDV inh 22µM (no result: Marburg entry inh, LASV entry inh)
N#CCC(=O)Nc1ccc(C(=O)NCCC(c2ccccc2)c2ccccc2)cc1	none (no result: LASV entry inh)
COc1ccc2nc3cc(Cl)ccc3c(Nc3ccc(O)c(CN4CCN(C)CC4)c3)c2c1	Marburg entry inh 4.47µM, LASV entry inh inconclusive
CC1CCCN(c2ccc(F)cc2N)C1 (stereo not given)	Marburg entry inh inconclusive, LASV entry inh inconclusive, HCMV inh -78
N#CC(C#N)=C1c2cc(S(=O)(=O)NCCO)ccc2-c2ccc(S(=O)(=O)NCCO)cc21	none (no result: Marburg entry inh, LASV entry inh)
COc1ccc(-c2cc(C(F)(F)F)nc(S(=O)(=O)CCC(=O)N3CCOCC3)n2)cc1	Marburg entry inh inconclusive, LASV entry inh inconclusive
CC(C)CC(=O)NC(=S)Nc1nc(-c2ccc(Cl)cc2)cs1	none
CCOc1ccc(C2C(C#N)=C(N)Oc3cc(C)oc(=O)c32)cc1 (stereo not given)	none
COc1ccc(NC(=O)c2[nH]c(C)c(C(C)=O)c2C)cc1Cl	Marburg entry inh inconclusive, LASV entry inh inconclusive
CCc1ccc2[nH]c3nc(SCC(=O)NCC4CCCO4)nnc3c2c1 (stereo not given)	Marburg entry inh inconclusive, HCMV inh inconclusive (no result: LASV entry inh)
CCN(C(=O)COC(=O)C12CC3CC(CC(O)(C3)C1)C2)c1c(N)n(Cc2ccccc2)c(=O)[nH]c1=O	none (no result: Marburg entry inh, LASV entry inh)
CCc1ccc2[nH]c3nc(SCCN4CCOCC4)nnc3c2c1	FMDV inh inconclusive, HCMV inh -91 (no result: Marburg entry inh, LASV entry inh)
Cc1ccccc1Cn1cc(S(=O)(=O)CC(=O)Nc2nccs2)c2ccccc21	Marburg entry inh inconclusive, HCMV inh -76 (no result: FMDV inh)
CCN(CC)S(=O)(=O)c1cc(NC(=O)CSCc2c(C)noc2C)ccc1C	Marburg entry inh inconclusive, LASV entry inh 2.8µM
Cn1cnc2c(SCc3ccccc3)ncnc21	Marburg entry inh inconclusive, LASV entry inh inconclusive
CC(=O)Nc1ccc(CC(=O)NCCC(c2ccccc2)c2ccccc2)cc1	Marburg entry inh inconclusive, LASV entry inh 0.89µM
O=C(Nc1ccc(Cl)c(Cl)c1)c1ccccc1	none (no result: Marburg entry inh, LASV entry inh)
O=C1ON=C(c2ccccc2)/C1=C/c1ccc(O)c(O)c1	FMDV inh inconclusive (no result: Marburg entry inh, LASV entry inh)
COc1cccc(S(=O)(=O)Nc2ccc3c(c2)[C@@H]2C[C@@H](CC(=O)NCc4ccc(Cl)cc4)O[C@@H](CO)[C@@H]2O3)c1	HCMV inh -78 (no result: Marburg entry inh, LASV entry inh)
COc1ccc(C(=O)NN=C2CCCC2)cc1	none (no result: Marburg entry inh, LASV entry inh)
O=C(CSc1nnc(Cn2nnc3ccccc32)o1)N(Cc1ccc(Cl)cc1)c1ccccc1	Marburg entry inh 6.3µM, LASV entry inh inconclusive, FMDV inh inconclusive
COc1ccc(OC)c(C2=Nn3c(nnc3-c3cc(OC)c(OC)c(OC)c3)SC2)c1	Marburg entry inh inconclusive
COCC(=O)Nc1cc(OC)c(Cl)cc1OC	none
COC(=O)c1sc(N)c(C(=O)OC)c1Cn1ncc(Cl)c(Cl)c1=O	Marburg entry inh inconclusive, LASV entry inh inconclusive, FMDV inh inconclusive
CS(=O)(=O)C1=C(O)C(=O)N(c2ccccc2)C1c1ccccc1 (stereo not given)	FMDV inh inconclusive
O=[N+]([O-])c1ccc(N2CCN(C(=S)NCc3ccc(Cl)cc3)CC2)cc1	FMDV inh inconclusive, HCMV inh -90 (no result: Marburg entry inh, LASV entry inh)
COc1ccc(CNC(=S)NCc2ccc(F)cc2)cc1OC	HCMV inh -63
O=C(CCN1C(=O)/C(=C/c2cccs2)SC1=S)NC1=NCCS1	none
O=C1CC/C=C\C[C@@H](CC(=O)N(CCO)Cc2ccccc2)C(=O)NCCO1	none (no result: Marburg entry inh, LASV entry inh)
O=[N+]([O-])c1cc(Cl)ccc1Nc1ccccc1	none (no result: Marburg entry inh, LASV entry inh, HCMV inh)
Cc1ccc2c(c1)-c1c(cnn1CC(=O)N1CCN(c3ccccc3F)CC1)CO2	HCMV inh -87.5 (no result: LASV entry inh)
COC(=O)C(C(=O)N1CCN(C)CC1)C1CCCCCC1 (stereo not given)	none
CN(CC(=O)Nc1ccc(F)cc1)C(=O)c1cccc(S(=O)(=O)N2CCN(c3ccc(F)cc3)CC2)c1	Marburg entry inh inconclusive, LASV entry inh inconclusive, FMDV inh inconclusive, HCMV inh -63.3
CCOc1ccc(C2C(C(=O)c3ccc(C)o3)=C(O)C(=O)N2Cc2cccnc2)cc1 (stereo not given)	HCMV inh inconclusive (no result: Marburg entry inh, LASV entry inh)
COc1ccc(S(=O)(=O)N2CCCC(C(=O)Nc3cccc(C(C)=O)c3)C2)cc1 (stereo not given)	Marburg entry inh inconclusive, FMDV inh inconclusive, HCMV inh -66
CCOc1ccccc1NC(=O)C(CC(C)C)NC(=O)C1CCC(C)CC1 (stereo not given)	Marburg entry inh inconclusive
CCCCN(C)C(=O)C1CCC(CNS(=O)(=O)c2ccc3c(c2)CC(C)N3C(C)=O)CC1 (stereo not given)	LASV entry inh inconclusive
CN1CCN(c2ccc(C(CC(N)=O)NC(=O)c3ccccc3)cc2[N+](=O)[O-])CC1 (stereo not given)	HCMV inh -62 (no result: Marburg entry inh, LASV entry inh)
CCc1nnc(NC(=O)CSc2nc3c([nH]c4ccccc43)c(=O)n2-c2cc(C)cc(C)c2)s1	none (no result: Marburg entry inh)
O=C(Nc1ccc(Oc2nnc(-c3ccccc3)c3ccccc23)cc1)c1ccccc1	Marburg entry inh inconclusive, FMDV inh inconclusive, HCMV inh -60
CN(C)S(=O)(=O)c1ccc(Cl)c(NC(=O)CN2CCc3ccccc3C2)c1	Marburg entry inh inconclusive, LASV entry inh inconclusive, HCMV inh -64
